Where “and” joins values, the source holds several entries; their conditions need not be identical. Identical values can stand only once. A structure can be active in one record and inactive in another. Calls of active or inactive are those of the source. Rule for the calls: active = hit-call score of the fitted dose curve at least 0.9, where 1 is the maximum; inactive = score below 0.9.
Columns and labels:
[1] = ATG_E_Box_CIS: Attagene CIS-FACTORIAL HepG2 Assay for human Enhancer Box (E-box) (AID 2282936); conditions: HepG2 E-box cis-reporter transcription, actives raise or lower the signal
Method in brief: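 Cells: HepG2 (human liver), transient MRTU transfection. Exposure 24 h. RNA → oligo(dT) RT → PCR → 6-FAM label → HpaI → CE. Activity fitted both directions relative to DMSO.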

[2] = ATG_M_61_CIS: Attagene CIS-FACTORIAL HepG2 Assay for M61 Transcription Factor (Internal Marker) (AID 2282937); conditions: HepG2 Attagene CIS-FACTORIAL M61 internal marker reporter; actives raise or lower the signal
Method in brief: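 HepG2 cells transiently transfected with multiplexed cis-promoter reporter units reporting endogenous transcription factor activity, measured 24 h after dosing. Reporter mRNA quantified by RT-PCR and capillary electrophoresis; bidirectional fit against DMSO baseline.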

[3] = ATG_EGR_CIS: Attagene CIS-FACTORIAL HepG2 Assay for human Early Growth Response 1 (EGR1) (AID 2282938); conditions: HepG2 Attagene CIS-FACTORIAL EGR reporter mRNA; actives raise or lower the signal
Method in brief: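 HepG2 cells transiently transfected with cis-element-driven multiplexed reporter units, dosed for 24 h. EGR1-element reporter mRNA quantified by RT-PCR, 6-FAM labelling, HpaI digestion and capillary electrophoresis; bidirectional fit versus DMSO.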

[4] = ATG_M_19_CIS: Attagene CIS-FACTORIAL HepG2 Assay for M19 Transcription Factor (Internal Marker) (AID 2282939); conditions: HepG2 Attagene CIS-FACTORIAL M19 internal marker reporter; actives raise or lower the signal
Method in brief: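 Internal marker readout, fitted in both directions against DMSO, from HepG2 cells carrying transfected cis-element reporter constructs; RT-PCR and capillary electrophoresis of reporter mRNA after 24 h exposure.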

[5] = ATG_ERE_CIS: Attagene CIS-FACTORIAL HepG2 Assay for Estrogen Response Element (ERE) (AID 2282940); conditions: HepG2 ERE cis-reporter, Attagene RNA transcript; actives raise or lower the signal
Method in brief: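 After 24 h compound treatment, RNA from transfected HepG2 cells was reverse-transcribed, reporter cDNA PCR-amplified, FAM-labelled, HpaI-cut and resolved by capillary electrophoresis. ERE-driven cis reporter transcripts reflect endogenous factors; gain or loss scored against DMSO.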

[6] = ATG_Ets_CIS: Attagene CIS-FACTORIAL HepG2 Assay for human Erythroblast Transformation Specific (ETS) (AID 2282941); conditions: HepG2 ETS cis-reporter transcription, actives raise or lower the signal
Method in brief: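 HepG2 cells transfected with multiple cis-regulated reporter units measuring endogenous ETS-driven transcription, 24 h after dosing. Reporter mRNA quantified by RT-PCR with capillary electrophoresis; bidirectional fit relative to DMSO.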

[7] = molecular target: Hepatocyte nuclear factor 3-beta (Homo sapiens) (UniProt Q9Y261); experiment: ATG_FoxA2_CIS: Attagene CIS-FACTORIAL HepG2 Assay for human Forkhead box A2 (FOXA2) (AID 2282942); conditions: HepG2 cis-reporter transcription factor activity, 24 h; actives raise or lower the signal
Chain of Hepatocyte nuclear factor 3-beta (Homo sapiens) (Q9Y261 whole entry, looked up): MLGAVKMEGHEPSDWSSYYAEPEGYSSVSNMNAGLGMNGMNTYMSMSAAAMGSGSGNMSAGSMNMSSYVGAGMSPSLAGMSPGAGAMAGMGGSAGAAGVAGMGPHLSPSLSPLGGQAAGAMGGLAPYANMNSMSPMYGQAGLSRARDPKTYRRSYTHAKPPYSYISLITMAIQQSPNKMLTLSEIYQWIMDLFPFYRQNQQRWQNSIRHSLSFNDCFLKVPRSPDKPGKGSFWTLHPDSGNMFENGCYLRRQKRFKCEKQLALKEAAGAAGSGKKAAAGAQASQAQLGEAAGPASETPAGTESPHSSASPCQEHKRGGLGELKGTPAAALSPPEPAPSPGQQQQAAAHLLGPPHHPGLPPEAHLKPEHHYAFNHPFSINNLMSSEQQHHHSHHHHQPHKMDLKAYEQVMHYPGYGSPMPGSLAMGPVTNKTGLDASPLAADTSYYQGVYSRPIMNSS
Method in brief: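 HepG2 transiently transfected with a multiplexed cis-promoter reporter library read endogenous FOXA2 activity. After 24 h compound exposure, reporter mRNA was quantified by RT-PCR, HpaI digestion and capillary electrophoresis. Bidirectional fit against DMSO.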

[8] = ATG_FoxO_CIS: Attagene CIS-FACTORIAL HepG2 Assay for human Forkhead box O (FoxO) (AID 2282943); conditions: HepG2 Attagene cis-reporter, FoxO element, mRNA; actives raise or lower the signal
Method in brief: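 Human hepatoma HepG2 cells carry transiently introduced reporter transcription units controlled by cis promoter elements. Chemical treatment lasted 24 h, and mRNA signal was compared with DMSO.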

[9] = ATG_GATA_CIS: Attagene CIS-FACTORIAL HepG2 Assay for human GATA Binding Protein (AID 2282944); conditions: HepG2 GATA cis-element reporter, Attagene multiplex mRNA; actives raise or lower the signal
Method in brief: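 Reporter transcripts from a GATA cis-regulated unit, among multiplexed reporters in transfected HepG2 cells, were measured by RT-PCR with capillary electrophoresis after 24 h dosing. Induction or loss scored relative to DMSO.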

[10] = ATG_GLI_CIS: Attagene CIS-FACTORIAL HepG2 Assay for human Zinc Finger Protein GLI1 (AID 2282945); conditions: HepG2, Attagene cis-factorial reporter mRNA, GLI element; actives raise or lower the signal
Method in brief: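 Bidirectional curve fits relative to DMSO, using reporter mRNA levels from RT-PCR plus capillary electrophoresis. Cells were HepG2 transiently carrying cis-regulated reporter constructs, harvested 24 h after dosing.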

[11] = ATG_GRE_CIS: Attagene CIS-FACTORIAL HepG2 Assay for human Glucocorticoid Response Elements (GRE) (AID 2282947); conditions: HepG2 GRE cis-reporter, Attagene multiplex mRNA; actives raise or lower the signal
Method in brief: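 Transient MRTU transfection of human HepG2 liver cells; cis-regulated reporters report endogenous factors. 24 h dosing → RNA isolation → RT-PCR → 6-FAM primer extension → HpaI cut → CE fragment analysis. Bidirectional fit, DMSO negative control.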

[12] = ATG_ISRE_CIS: Attagene CIS-FACTORIAL HepG2 Assay for human Interferon Regulatory Factor 1 (IRF1) binding to an Interferon-Stimulated Response Element (ISRE) (AID 2282948); conditions: HepG2 ISRE cis-reporter (Attagene), mRNA transcription readout; actives raise or lower the signal
Method in brief: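 Transiently transfected HepG2 cells carrying cis-element reporter units, dosed 24 hours. Reporter mRNA quantified by RT-PCR, fluorescent primer extension, HpaI digestion and capillary electrophoresis. Bidirectional fitting relative to DMSO.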

[13] = ATG_M_32_CIS: Attagene CIS-FACTORIAL HepG2 Assay for M32 Transcription Factor (Internal Marker) (AID 2282949); conditions: HepG2 Attagene cis-factorial M32 reporter, mRNA; actives raise or lower the signal;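 note: background control marker of the multiplexed CIS panel rather than a real target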
Method in brief: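 HepG2 cells transiently transfected with multiplexed cis-regulated reporter units, dosed 24 h. Reporter mRNA quantified by RT-PCR, 6-FAM labelling, HpaI digestion and capillary electrophoresis; bidirectional fit vs DMSO.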

[14] = ATG_M_06_CIS: Attagene CIS-FACTORIAL HepG2 Assay for M06 Transcription Factor (Internal Marker) (AID 2282950); conditions: HepG2 Attagene CIS-FACTORIAL M06 internal marker reporter; actives raise or lower the signal
Method in brief: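 Serves as a background control readout. Transfected HepG2 exposed to compounds for 24 h, then reporter transcripts quantified by fluorescent RT-PCR and capillary electrophoresis. Both directions fitted against DMSO baseline.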

[15] = molecular target: Hypoxia-inducible factor 1-alpha (Homo sapiens) (UniProt Q16665); experiment: ATG_HIF1a_CIS: Attagene CIS-FACTORIAL HepG2 Assay for human Hypoxia Inducible Factor 1 (HIF1A) (AID 2282951); conditions: HepG2 Attagene cis-factorial HIF1a reporter transcription; actives raise or lower the signal
Chain of Hypoxia-inducible factor 1-alpha (Homo sapiens) (Q16665 whole entry, looked up): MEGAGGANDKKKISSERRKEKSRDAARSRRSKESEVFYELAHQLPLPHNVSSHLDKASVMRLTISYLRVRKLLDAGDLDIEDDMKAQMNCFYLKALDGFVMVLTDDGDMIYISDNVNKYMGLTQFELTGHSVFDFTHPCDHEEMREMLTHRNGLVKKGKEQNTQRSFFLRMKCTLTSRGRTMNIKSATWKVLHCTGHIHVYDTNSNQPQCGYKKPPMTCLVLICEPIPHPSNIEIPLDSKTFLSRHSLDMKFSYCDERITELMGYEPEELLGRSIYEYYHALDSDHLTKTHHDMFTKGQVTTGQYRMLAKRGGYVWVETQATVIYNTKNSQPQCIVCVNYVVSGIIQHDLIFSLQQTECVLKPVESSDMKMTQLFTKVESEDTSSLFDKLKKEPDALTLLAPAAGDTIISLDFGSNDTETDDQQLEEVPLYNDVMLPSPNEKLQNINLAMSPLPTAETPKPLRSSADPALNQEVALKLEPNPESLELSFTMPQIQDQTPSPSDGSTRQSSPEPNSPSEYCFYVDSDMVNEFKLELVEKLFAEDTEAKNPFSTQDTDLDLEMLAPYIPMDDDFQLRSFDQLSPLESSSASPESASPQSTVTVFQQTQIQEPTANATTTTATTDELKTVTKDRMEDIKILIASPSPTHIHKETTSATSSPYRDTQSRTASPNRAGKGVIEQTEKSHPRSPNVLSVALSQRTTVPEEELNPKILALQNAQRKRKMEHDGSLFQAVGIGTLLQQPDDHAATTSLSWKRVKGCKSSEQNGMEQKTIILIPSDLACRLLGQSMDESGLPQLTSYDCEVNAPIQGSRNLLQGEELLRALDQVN
Method in brief: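 HepG2 cells transiently transfected with multiple cis-regulated reporter transcription units measure endogenous transcription factor activity. After 24 h exposure, reporter mRNA is quantified by RT-PCR with 6-FAM labelling, HpaI digestion and capillary electrophoresis. Bidirectional fitting against DMSO.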

[16] = molecular target: Hepatocyte nuclear factor 6 (Homo sapiens) (UniProt Q9UBC0); experiment: ATG_HNF6_CIS: Attagene CIS-FACTORIAL HepG2 Assay for human Hepatocyte Nuclear Factor 6 (HNF6) (AID 2282952); conditions: HepG2 Attagene cis-factorial HNF6 reporter transcription; actives raise or lower the signal
Chain of Hepatocyte nuclear factor 6 (Homo sapiens) (Q9UBC0 whole entry, looked up): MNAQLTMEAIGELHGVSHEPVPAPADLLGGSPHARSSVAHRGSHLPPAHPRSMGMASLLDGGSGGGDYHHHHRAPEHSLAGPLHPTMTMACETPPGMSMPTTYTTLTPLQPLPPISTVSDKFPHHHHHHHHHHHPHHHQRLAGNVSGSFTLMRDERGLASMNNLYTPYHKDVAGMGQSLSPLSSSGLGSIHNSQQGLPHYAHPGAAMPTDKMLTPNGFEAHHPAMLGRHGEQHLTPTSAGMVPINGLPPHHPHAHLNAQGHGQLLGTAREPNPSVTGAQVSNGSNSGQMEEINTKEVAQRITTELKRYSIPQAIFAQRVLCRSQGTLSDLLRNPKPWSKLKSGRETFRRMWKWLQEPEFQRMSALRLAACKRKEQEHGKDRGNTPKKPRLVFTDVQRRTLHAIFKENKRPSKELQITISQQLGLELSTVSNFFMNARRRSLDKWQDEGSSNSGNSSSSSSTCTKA
Method in brief: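 Multiplexed mRNA reporter assay in transfected HepG2; 24 h dosing; RT-PCR plus capillary electrophoresis fluorescence; DMSO-referenced bidirectional curve fitting.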

[17] = molecular target: Heat shock factor protein 1 (Homo sapiens) (UniProt Q00613); experiment: ATG_HSE_CIS: Attagene CIS-FACTORIAL HepG2 Assay for human Heat Shock Transcription Factor 1 (HSE) (AID 2282953); conditions: HepG2 HSE cis-reporter, Attagene RNA transcription; actives raise or lower the signal
Chain of Heat shock factor protein 1 (Homo sapiens) (Q00613 whole entry, looked up): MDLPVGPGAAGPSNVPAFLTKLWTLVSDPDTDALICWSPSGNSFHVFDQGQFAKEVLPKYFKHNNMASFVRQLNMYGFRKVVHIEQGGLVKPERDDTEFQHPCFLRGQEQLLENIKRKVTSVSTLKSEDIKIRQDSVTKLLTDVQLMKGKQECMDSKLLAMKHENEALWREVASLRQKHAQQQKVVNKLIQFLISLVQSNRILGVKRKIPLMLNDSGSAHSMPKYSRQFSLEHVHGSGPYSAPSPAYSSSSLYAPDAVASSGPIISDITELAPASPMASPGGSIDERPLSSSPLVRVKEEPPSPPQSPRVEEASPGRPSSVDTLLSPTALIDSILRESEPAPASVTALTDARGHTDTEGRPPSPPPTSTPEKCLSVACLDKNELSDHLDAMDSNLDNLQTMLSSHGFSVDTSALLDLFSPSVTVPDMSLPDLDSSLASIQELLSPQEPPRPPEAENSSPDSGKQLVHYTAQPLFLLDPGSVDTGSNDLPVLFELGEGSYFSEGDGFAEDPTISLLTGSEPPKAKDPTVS
Method in brief: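 Endogenous transcription factor activity in transiently transfected HepG2, read as reporter mRNA by RT-PCR with fluorescent capillary electrophoresis after 24 h. Gain or loss of signal fitted versus DMSO baseline.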

[18] = ATG_MRE_CIS: Attagene CIS-FACTORIAL HepG2 Assay for human Metal Responsive Element (MRE) (AID 2282954); conditions: HepG2 MRE cis-reporter transcription, Attagene multiplex; actives raise or lower the signal
Method in brief: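 Transient MRTU transfection of HepG2 (FuGene 6); 24 h dosing; total RNA → oligo(dT) RT, PCR, 6-FAM primer extension, HpaI cut, CE. Bidirectional fit vs DMSO.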

[19] = ATG_PBREM_CIS: Attagene CIS-FACTORIAL HepG2 Assay for human Phenobarbital-responsive Enhancer Module (PBREM) (AID 2282955); conditions: HepG2 PBREM cis-reporter, Attagene multiplexed transcription; actives raise or lower the signal
Method in brief: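 HepG2 cells transiently transfected with multiple cis-regulated reporter units measure endogenous transcription factor activity; 24 h compound exposure. Reporter mRNA quantified by RT-PCR, fluorescent labelling, HpaI digestion and capillary electrophoresis; bidirectional fit versus DMSO.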

[20] = molecular target: Paired box protein Pax-6 (Homo sapiens) (UniProt P26367); experiment: ATG_Pax6_CIS: Attagene CIS-FACTORIAL HepG2 Assay for human Paired Box 6 (PAX6) (AID 2282956); conditions: HepG2 CIS-FACTORIAL PAX6 reporter transcription, RNA readout; actives raise or lower the signal
Chain of Paired box protein Pax-6 (Homo sapiens) (P26367 whole entry, looked up): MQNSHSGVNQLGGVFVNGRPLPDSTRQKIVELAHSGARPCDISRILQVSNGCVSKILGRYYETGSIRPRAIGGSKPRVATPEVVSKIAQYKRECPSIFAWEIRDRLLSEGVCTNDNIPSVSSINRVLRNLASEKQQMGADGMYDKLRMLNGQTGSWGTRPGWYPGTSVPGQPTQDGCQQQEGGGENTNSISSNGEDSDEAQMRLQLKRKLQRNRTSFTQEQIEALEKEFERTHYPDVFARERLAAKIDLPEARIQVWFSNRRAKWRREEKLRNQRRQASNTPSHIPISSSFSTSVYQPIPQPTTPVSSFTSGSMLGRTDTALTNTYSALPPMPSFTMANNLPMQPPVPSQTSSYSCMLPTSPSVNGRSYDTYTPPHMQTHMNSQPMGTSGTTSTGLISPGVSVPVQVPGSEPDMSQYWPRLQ
Method in brief: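 HepG2 cells transiently transfected with cis-promoter-driven multiplexed reporter units sensing endogenous transcription factor activity; 24 h chemical exposure. Reporter mRNA quantified by RT-PCR, 6-FAM labelling, HpaI digestion and capillary electrophoresis; bidirectional fit versus DMSO baseline.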

Measured: AC50

CCC(C)c1cc([N+](=O)[O-])cc([N+](=O)[O-])c1O (stereo not given)
active: [12] 8.83 µM | [18] 13.5 µM | [20] 56.2 µM
inactive: all other assays above

CCC(C)(c1ccc(O)cc1)c1ccc(O)cc1
active: [1] 43.5 µM | [3] 48.8 µM | [5] 198 nM [middle of 4 runs] | [6] 53.8 µM | [9] 44.9 µM | [10] 60.5 µM | [12] 45.6 µM and 50.3 µM and 33.4 µM | [15] 75.9 nM and 26.2 µM | [16] 51.8 µM | [19] 1.17 µM | [20] 52.8 µM and 62.6 µM and 24.6 µM
inactive: [1] | [2] | [3] | [4] | [6] | [7] | [8] | [9] | [10] | [12] | [13] | [14] | [15] | [16] | [19] | [20]

CCCCCCOC(=O)c1ccccc1C(=O)OCCCCCC
active: [5] 4.15 µM
inactive: all other assays above

NS(=O)(=O)C(F)(F)C(F)(F)C(F)(F)C(F)(F)C(F)(F)C(F)(F)C(F)(F)C(F)(F)F
inactive: [1] | [3] | [4] | [6] | [7] | [8] | [9] | [10] | [11] | [12] | [13] | [14] | [15] | [16] | [19] | [20]
active: [1] 240 µM | [3] 52 µM and 40.8 µM | [5] 14.2 µM and 38.2 µM and 5.74 µM | [6] 38.8 µM | [7] 258 µM | [12] 91.1 µM and 35.8 µM | [15] 8.26 µM | [16] 96.7 µM | [17] 59.8 µM and 115 µM and 28.3 µM | [18] 52.2 µM and 39.2 µM and 50 µM | [19] 46.7 µM and 33.8 µM | [20] 54.8 µM and 92.1 µM

From PubChem BioAssay (EPA / NIEHS)
